The values below come from PMC4081100, “A DNA-binding-site landscape and regulatory network analysis for NAC transcription factors in Arabidopsis thaliana”.

GST-WRKY1(266-371), sequence (Q9SI37 266-371): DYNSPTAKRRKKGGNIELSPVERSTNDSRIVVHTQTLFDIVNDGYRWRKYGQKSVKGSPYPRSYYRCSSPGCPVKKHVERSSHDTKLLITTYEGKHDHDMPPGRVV

The assay has as its target GST-WRKY1(266-371) (Arabidopsis thaliana, UniProt Q9SI37 266-371). The assay can be described thus: universal protein binding microarray (PBM); transcription factors of Arabidopsis thaliana; high values mean tight binding. Conditions: protein: recombinant; tags: GST; dsDNA, one strand shown. The procedure, abridged:
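Binding is expressed as the normalised enrichment score (E-score). Proteins carrying a GST tag, whether NAC-domain, full-length or DNA-binding-domain forms, were induced in cells, and zinc acetate was added for zinc-finger proteins. After purification on glutathione–Sepharose 4B and quantification by A280 or anti-GST western blot, each was applied in duplicate at 200 to 500 nM final to custom all-10-mer Agilent 4 × 180K arrays made double-stranded by primer extension. Gapped and ungapped 8-mers were scored.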
Regarding CTGACCAG, the binding signal came out at 0.444 E-score. As to CTCTGACC, the binding signal was 0.458 E-score. As for GGGTCAGA, the figure is 0.432 E-score; as for CGATTGAC, 0.443 E-score. As to TCGGGTCA, the binding signal worked out at 0.434 E-score. As for TGACCGCA, the figure is 0.429 E-score.

As to CGGTCAAG, the binding signal stood at 0.483 E-score. As for CGCTGACC, the figure is 0.474 E-score; as for TGACCCAA, 0.419 E-score. Turning to ACCAGTCA, the binding signal came out at 0.421 E-score. Then AAGACCGG, with 0.428 E-score; and ACCTTGAC, with 0.472 E-score; and CCTTGACC, with 0.487 E-score. Then CCATTGAC, with 0.473 E-score. Then GTCAGACA, with 0.41 E-score. On to GGTCTGAC, for which the binding signal was 0.441 E-score. As for TCTGACCA, the figure is 0.456 E-score; as for ATGACCGG, 0.407 E-score. For CGGTCCAC, the binding signal is 0.434 E-score.

Take ATCGGTCA: the binding signal turned out to be 0.451 E-score. Then GCTTTGAC, with 0.466 E-score; and ACGACCAG, with 0.403 E-score.

With CGGTTGAC, the binding signal came to 0.475 E-score.

GCTTGACC: the binding signal is 0.482 E-score. Then CGGTCTTC, with 0.438 E-score; and GCGGTCAA, with 0.487 E-score; and ATGCTGAC, with 0.41 E-score. CTGACCAA: the binding signal stood at 0.427 E-score. As for GCTGACTA, the figure is 0.417 E-score; as for ATCTTGAC, 0.47 E-score. With CCGGTCAA, the binding signal stood at 0.493 E-score. On to CCAGGTCA, for which the binding signal was found to be 0.408 E-score.

Take GCCTTGAC: the binding signal is 0.457 E-score. Then CAGGTCAA, with 0.484 E-score; and CTATGACC, with 0.412 E-score; and GAGTCAGC, with 0.418 E-score. In the case of GGCGGTCA, the binding signal was 0.428 E-score. As for AGTCAGCG, the figure is 0.453 E-score; as for ATAGGTCA, 0.409 E-score.
